Measured values published in PubChem BioAssay AID1159580 (chemical genetic matrix, 2015).
The whole screen tested about 5,500 compounds, of which about 2,000 (36%) were called active. Roughly 18% stayed inconclusive and do not appear here. Cut-off read from the data, not from the text of the source: active = normalized growth mostly below about 0.91 (no sharp cut-off); inconclusive = no clear call, values can overlap the other calls; inactive = mostly above about 0.92. The list shows a part of the results.

Experiment: chemical genetic growth profiling, strain panel (AID 1159580);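 note: tested at 20 µM; growth read once vehicle control cultures reached saturation at 30 °C; 1 = growth at the plate median or of vehicle wells; lower values mean less growth of the strain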
Conditions: S. cerevisiae deletion strains, growth OD

Measured: normalized growth

CC1CN(S(=O)(=O)c2cccc3cnccc23)CCN1 (stereo not drawn)
inactive: locus YAL040C, strain CLN3, hits give low values 1.01 | locus YCL061C, strain MRC1 (second series), hits give low values 1.01 | locus YDR363W, strain ESC2, hits give low values 1.02 | locus YER002W, strain NOP16, hits give low values 1 | locus YGR078C, strain PAC10, hits give low values 1.02 | locus YJR075W, strain HOC1, hits give low values 0.996 | locus YMR307W, strain GAS1, hits give low values 0.997 | locus YNL128W, strain TEP1, hits give low values 1.01 | locus YNL153C, strain GIM3, hits give low values 1.01 | locus YNL175C, strain NOP13, hits give low values 1.01 | locus YNL197C, strain WHI3, hits give low values 1.01 | locus YNL224C, strain SQS1, hits give low values 1.03 | locus YNL322C, strain KRE1, hits give low values 0.999 | locus YOR083W, strain WHI5 (second series), hits give low values 1.02 | locus YPL055C, strain LGE1, hits give low values 1.02 | locus YPL241C, strain CIN2, hits give low values 1

NC(=O)c1ccc(N)nc1
inactive: locus YAL021C, strain ccr4, hits give low values 0.994 | locus YAL026C, strain drs2, hits give low values 1.01 | locus YAL030W, strain snc1, hits give low values 0.982 | locus YBR009C, strain hhf1, hits give low values 0.99 | locus YBR023C, strain chs3, hits give low values 0.995 | locus YBR171W, strain sec66, hits give low values 1.02 | locus YBR231C, strain swc5, hits give low values 0.989 | locus YBR279W, strain paf1, hits give low values 0.982 | locus YCL011C, strain gbp2, hits give low values 1 | locus YCL016C, strain dcc1, hits give low values 1 | locus YCL069W, strain vba3, hits give low values 1.01 | locus YCR088W, strain abp1, hits give low values 1.01 | locus YDL005C, strain med2, hits give low values 0.987 | locus YDL040C, strain nat1, hits give low values 0.988 | locus YDR001C, strain nth1, hits give low values 1.01 | locus YDR069C, strain doa4, hits give low values 0.981 | locus YDR137W, strain rgp1, hits give low values 1 | locus YDR159W, strain sac3, hits give low values 0.978 | locus YDR195W, strain ref2 0.942 | locus YDR297W, strain sur2, hits give low values 0.999 | locus YDR334W, strain swr1, hits give low values 0.99 | locus YDR335W, strain msn5, hits give low values 1 | locus YDR392W, strain spt3, hits give low values 1 | locus YEL003W, strain gim4, hits give low values 1 | locus YEL037C, strain rad23, hits give low values 1.01 | locus YEL061C, strain CIN8 (second series), hits give low values 1 | locus YER015W, strain faa2, hits give low values 0.997 | locus YER016W, strain bim1, hits give low values 0.997 | locus YER111C, strain swi4, hits give low values 1.01 | locus YER155C, strain BEM2 (second series), hits give low values 1.01 | locus YFR010W, strain ubp6, hits give low values 1 | locus YGL167C, strain pmr1, hits give low values 0.999 | locus YGL173C, strain kem1, hits give low values 0.993 | locus YGL227W, strain vid30, hits give low values 1.01 | locus YGL240W, strain doc1, hits give low values 1 | locus YGL253W, strain hxk2, hits give low values 1.01 | locus YHR013C, strain ard1, hits give low values 0.979 | locus YHR027C, strain rpn1, hits give low values 0.998 | locus YHR030C, strain SLT2, hits give low values 1.03 | locus YHR079C, strain IRE1, hits give low values 1.02 | locus YHR142W, strain chs7, hits give low values 1.01 | locus YJL092W, strain hpr5, hits give low values 1 | locus YJL095W, strain BCK1 (second series), hits give low values 0.989 | locus YJL095W, strain BCK1, hits give low values 1.03 | locus YJL115W, strain asf1, hits give low values 1 | locus YJL129C, strain trk1, hits give low values 1.01 | locus YJL154C, strain vps35, hits give low values 0.995 | locus YJL164C, strain tpk1, hits give low values 0.978 | locus YJL166W, strain qcr8, hits give low values 1.01 | locus YJR066W, strain TOR1, hits give low values 0.951 | locus YKL160W, strain elf1, hits give low values 0.975 | locus YKR026C, strain gcn3, hits give low values 1.01 | locus YKR091W, strain srl3, hits give low values 0.997 | locus YLL001W, strain dnm1, hits give low values 1.01 | locus YLL026W, hits give low values 0.999 | locus YLL041C, strain sdh2, hits give low values 1 | locus YLR027C, strain aat2, hits give low values 1.01 | locus YLR113W, strain HOG1, hits give low values 1.02 | locus YLR221C, strain rsa3, hits give low values 0.995 | locus YLR258W, strain gsy2, hits give low values 1 | locus YLR262C, strain YPT6 (second series), hits give low values 1.01 | locus YLR320W, strain mms22, hits give low values 0.995 | locus YLR342W, strain FKS1, hits give low values 0.996 | locus YLR357W, strain rsc2, hits give low values 0.967 | locus YLR370C, strain arc18, hits give low values 1 | locus YLR384C, strain iki3, hits give low values 0.986 | locus YML120C, strain ndi1, hits give low values 0.987 | locus YMR058W, strain fet3, hits give low values 0.999 | locus YMR125W, strain sto1, hits give low values 1.01 | locus YMR129W, hits give low values 0.983 | locus YMR205C, strain PFK2, hits give low values 0.998 | locus YMR231W, strain pep5, hits give low values 1 | locus YNL071W, strain lat1, hits give low values 0.99 | locus YNL183C, strain NPR1, hits give low values 0.961 | locus YNL209W, strain ssb2, hits give low values 0.996 | locus YNL248C, strain rpa49, hits give low values 1.01 | locus YNL322C, strain KRE1 (second series), hits give low values 0.986 | locus YNR049C, strain mso1, hits give low values 1.01 | locus YOR001W, strain rrp6, hits give low values 0.997 | locus YOR070C, strain gyp1, hits give low values 0.993 | locus YOR080W, strain dia2, hits give low values 0.993 | locus YOR083W, strain WHI5, hits give low values 1 | locus YOR106W, strain vam3, hits give low values 1.01 | locus YOR231W, strain MKK1, hits give low values 1.05 | locus YOR265W, strain rbl2, hits give low values 0.993 | locus YOR270C, strain vph1, hits give low values 1.02 | locus YOR290C, strain snf2, hits give low values 1.01 | locus YPL051W, strain arl3, hits give low values 0.993 | locus YPL078C, strain atp4, hits give low values 1 | locus YPL106C, strain sse1, hits give low values 0.992 | locus YPL240C, strain hsp82, hits give low values 0.993 | locus YPL256C, strain CLN2, hits give low values 1.03
